Assay outcomes from PubChem BioAssay.
HP1b binding inh: blocks HP1-beta chromodomain binding to methylated histone tails | 0.56% of 390,000 active | Potency, µM (top dose mostly 114 µM), inactives show top-dose activity change, negative = inhibition, actives largely listed as inhibitors | AlphaScreen HP1-beta / biotin-H3K9me3 peptide binding | P83916; also: nearly all actives have a fitted effect of over 70% in size
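AlphaScreen: HP1-beta (50 nM) preformed 30 min with biotin-H3(1-18)K9me3 peptide (50 nM) in PBS pH 7.4, 0.01% Tween-20. Compound added for 30 min at RT, then streptavidin donor/nickel chelate acceptor beads (10 ug/mL) for 30 min.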
JMJD2A Tudor: inhibitors of human JMJD2A Tudor domain; O75164; AlphaScreen JMJD2A-Tudor / H3K4me3 peptide binding; Potency, µM (highest dose often 114 µM), inactives show at the top dose activity change, negative = inhibition, actives largely listed as inhibitors; 4.4% of 390,000 active; AID 504339; also: % is scaled to controls: 0 for no effect and ±100 for the full control effect; nearly all actives have a fitted effect of over 50% in size
Sfp PPTase inh: Sfp phosphopantetheinyl transferase inhibition. Biochemical Sfp PPTase activity, qHTS. 3.5% of 310,000 active. Potency, µM, for inactives: largest response in the series, negative = inhibition, most hits filed as inhibitors. Q9F4F7;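 also: the enzyme is Sfp with the accession as filed and its product quenches rhodamine fluorescence; 0% = enzyme reaction without inhibitor and -100% = no enzyme wells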
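Sfp 15 nM + cpd, 15 min RT; start w/ rhodamine-CoA 5 uM, BHQ-2-YbbR 12.5 uM (final); 50 mM Hepes pH 7.6, 10 mM MgCl2, 0.01% NP-40, 0.01% BSA; read 525/598 nm at 0 and 30 min.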
BAZ2B block: inhibitors of human BAZ2B bromodomain | Q9UIF8 | AlphaScreen BAZ2B-H3K14Ac peptide displacement | Potency, µM (series often up to 114 µM), for inactives: at the highest dose activity change, negative = inhibition, usual class: inhibitors | 4.4% of 360,000 active; also: % is scaled to controls: 0 for no effect and ±100 for the full control effect; nearly all actives have a fitted effect of over 60% in size
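Inhibition is scored as reduced AlphaScreen emission. The BAZ2B/b-H3(5-23)K14Ac complex (50 nM each) in PBS pH 7.4, 0.01% Tween-20 meets compound (up to 110 uM) for 30 min at RT before bead addition.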
ALOX12 inh: inhibitors of human 12S-lipoxygenase ALOX12. P18054. purified 12hLO, xylenol orange hydroperoxide absorbance. Potency, µM (highest dose often 108 µM), without a hit: at the highest dose activity change, negative = inhibition, usual class: inhibitors. 1.1% of 580,000 active; also: % is scaled to controls: 0 for no effect and ±100 for the full control effect
Target sequence (P18054 whole entry, looked up): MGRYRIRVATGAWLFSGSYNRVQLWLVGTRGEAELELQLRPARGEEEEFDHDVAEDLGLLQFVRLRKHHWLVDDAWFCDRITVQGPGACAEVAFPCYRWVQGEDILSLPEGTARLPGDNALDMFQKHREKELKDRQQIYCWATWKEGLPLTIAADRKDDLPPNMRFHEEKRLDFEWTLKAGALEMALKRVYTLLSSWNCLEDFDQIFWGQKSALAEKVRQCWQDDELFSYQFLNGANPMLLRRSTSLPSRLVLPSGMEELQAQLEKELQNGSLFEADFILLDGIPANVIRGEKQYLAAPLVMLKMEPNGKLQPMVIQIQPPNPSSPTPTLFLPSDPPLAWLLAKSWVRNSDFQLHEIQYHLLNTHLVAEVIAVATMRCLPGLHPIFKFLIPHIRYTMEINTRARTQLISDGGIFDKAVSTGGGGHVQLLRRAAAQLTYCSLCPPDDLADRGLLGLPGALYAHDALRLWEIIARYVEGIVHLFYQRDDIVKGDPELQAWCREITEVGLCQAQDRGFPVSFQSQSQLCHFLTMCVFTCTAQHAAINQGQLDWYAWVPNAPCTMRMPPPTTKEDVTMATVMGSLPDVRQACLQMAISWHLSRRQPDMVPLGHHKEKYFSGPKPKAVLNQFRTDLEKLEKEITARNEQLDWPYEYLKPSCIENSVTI
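Purified human 12hLO (150 nM final) in 25 mM Hepes, 0.01% Triton X-100, pH 7.0 was preincubated 15 min at room temperature with compound. Then 40 uM arachidonic acid was added, 30 min. Hydroperoxide was read by Fe-XO absorbance ratio 573/405 nm.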
G9a block: inhibitors of human histone lysine methyltransferase G9a; Q96KQ7; G9a H3K9 monomethylation, AlphaScreen, 2 h; Potency, µM (top dose mostly 102 µM), for the others: top-dose activity, negative = inhibition, actives largely listed as inhibitors; 8.8% of 350,000 active; AID 504332; also: % is scaled to controls: 0 for no effect and ±100 for the full control effect; nearly all actives have a fitted effect of over 75% in size
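Step 1: enzyme (final 20 nM) with compound, 15 min RT. Step 2: substrate peptide 500 nM and SAM 20 uM, 2 h RT. Step 3: anti-H3K9me1 antibody and AlphaScreen beads, 10 min, then plate read.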
An asterisk follows results filed as active; i = inactive; ? = inconclusive; / = no result shown; [ ] = dose if it differs, or a comment. Only some compounds are listed: those with a hit (about 8.7% of all), similar ones and a draw of the others. Calls follow the shape of the dose curve; as a rule, active = well fitted curve in the direction sought with a large enough effect; inconclusive = small, poorly fitted or top-dose-only effect, or another doubt; inactive = no such curve, though single readings can be large; an effect the other way counts as inactive or inconclusive. Potency is read from the fitted curve at half-maximal effect.

SMILES	HP1b binding inh	JMJD2A Tudor	Sfp PPTase inh	BAZ2B block	ALOX12 inh	G9a block
COc1cc(/C=N\Nc2nc3ccccc3[nH]2)cc(OC)c1OC	14.0%	-9.4%[57.1 µM]	8.8%	?	0.0%	/
CC(=O)NC1(C)CCN(Cc2ccccc2-c2cccc(C(C)=O)c2)C1 (stereo unspecified)	/	/	/	/	35.5µM*	/
O=C(CCCN1C(=O)/C(=C/c2cccs2)SC1=S)NNC(=O)c1ccccc1O	22.6%	-17.9%	21.0%	56.2µM*	9.4%	18.8%[59 µM]
CCOC(=O)N1CCN(c2ccc(O)cc2)CC1	-69.0%	35.5µM*	?	8.2%	?	2.82µM*
Cc1ccccc1/C=N/n1c(COc2ccccc2)n[nH]c1=S	-2.2%	-7.0%	-10.9%	-1.3%	1.5%	2µM*
COc1cc(C2CC(=O)N3CN(c4ccccc4C)CSC3=C2C#N)cc(OC)c1OC (stereo unspecified)	/	/	2.82µM*	?	?	1.41µM*
COc1cccc(C2/C(=C(/O)c3ccc4c(c3)CC(C)O4)C(=O)C(=O)N2CCCn2ccnc2)c1 (stereo unspecified)	1.4%	-16.6%	8.3%	-27.2%[57.1 µM]	1.4%	50.1µM*
O=C(Cc1n[nH]c(=O)c2ccccc12)NC(c1ccccc1)C1CC1 (stereo unspecified)	/	/	/	/	-1.8%	/
COc1cccc(N2CC(C(=O)Nc3nnc(SCC(=O)NCC4CCCO4)s3)CC2=O)c1 (stereo unspecified)	32.2%	-8.3%	?	-8.9%	-5.6%	16.0%[12.7 µM]
CCOc1cccc2c1Oc1nc(-c3ccccc3)nc(SCC(=O)Nc3ccc(F)cc3)c1C2	24.5%	-9.6%	/	-5.1%	2.8%	?
COc1ccc(CNC(=S)N2CCN(S(=O)(=O)c3cccc(F)c3)CC2)cc1	-1.1%	-19.3%	13.8%	-14.4%	-7.6%	/
NS(=O)(=O)c1cccc(C(=O)NC2CCSc3ccccc32)c1 (stereo unspecified)	23.8%	-5.7%	8.0%	-1.0%	-6.2%	?
COCCn1nnnc1C(c1ccc(OC)cc1OC)N1CCN(c2ccccc2F)CC1 (stereo unspecified)	21.4%	-17.6%	10.1%	?	39.8µM*	56.2µM*
CCc1ccc(NC(=O)C(C)Sc2nc(-c3ccco3)c(C#N)c(=O)[nH]2)cc1 (stereo unspecified)	-12.5%	?	-11.0%	?	?	50.1µM*
CCc1c(C)sc(NC(C)=O)c1C#N	/	/	/	/	31.6µM*	/
C[S+](=O)([O-])N1Cc2ccccc2CC12CN(C(=O)c1ccc(C(F)(F)F)cc1)C2	/	/	/	/	32.5%	/
COc1ccc(NC(=S)NNC(=O)C(C)n2nc(C)c([N+](=O)[O-])c2C)cc1 (stereo unspecified)	0.8%	-19.7%	19.7%	6.6%	26.9%	?
CC1(C)CCC(NC(=O)C2CCC2)c2ccccc21 (stereo unspecified)	/	/	/	/	7.9%	/
CN1CCCC1c1nc(C2CN(C(=O)CCCc3nc4ccccc4[nH]3)C2)no1 (stereo unspecified)	/	/	/	/	22.0%	/
Cc1cnc(C(=O)OCC(=O)NC(=O)c2ccccc2)cn1	10.4%	-13.8%	/	?	?	44.7µM*
Cn1cccc1-c1cc(C(=O)N/N=C/c2cccc(O)c2)[nH]n1	?	?	-17.8%	44.7µM*	0.3%	44.7µM*
CCSc1ncc(Cl)c(C(=O)Nc2ccc(S(=O)(=O)Nc3ncccn3)cc2)n1	39.0%	-13.1%	5.6%	-1.4%	-11.6%	-14.1%
O=C(NCc1ccco1)/C(=C\c1ccco1)NC(=O)c1ccccc1Cl	-24.0%	-21.4%	7.3%	-1.4%	-14.8%	?
COc1cc(OC)cc(-c2nc(-c3nonc3N)no2)c1	/	/	/	/	45.2%	/
O=C(N/N=C/c1ccccn1)c1ccc([N+](=O)[O-])cc1Cl	29.0%	-18.7%	50.1µM*	-6.9%	16.8%	-6.1%[0.501 µM]
SMILES	HP1b binding inh	JMJD2A Tudor	Sfp PPTase inh	BAZ2B block	ALOX12 inh	G9a block
CCc1nc(N2CCN(CCO)CC2)c(C#N)c2c1CCCC2	/	/	/	/	1.0%	/
Cc1cccc(-c2nc(C#N)c(NCc3ccco3)o2)c1	13.2%	-22.1%	-5.4%	50.1µM*	?	44.7µM*
COC12CC(=O)C(C(C)=O)=C(O)C1(C)c1c(O)c(C)c(O)c(C(C)=O)c1O2 (stereo unspecified)	/	/	/	/	39.8µM*	/
O=C(Nc1nnc(-c2ccccc2)o1)C1CCCN1S(=O)(=O)c1cccs1 (stereo unspecified)	62.5%	?	/	50.1µM*	4.5%	-26.7%
COc1ccc(OC)c(NC(=O)c2cc(=O)c3ccc(C)cc3o2)c1	/	/	/	/	2.3%	/
CN1CCN(CC(=O)N2c3ccccc3Sc3ccccc32)CC1	48.2%	-1.3%	2.8%	-1.6%	?	-36.8%
CC(=O)NC1(C)CCCN(Cc2cccc(-c3c(C)noc3C)c2)C1 (stereo unspecified)	/	/	/	/	39.8µM*	/
Oc1ccc(Nc2nc(-c3cccs3)cs2)cc1	-1.1%	-27.0%	-0.4%	-8.9%	-7.6%	?
COc1ccc2[nH]c(C)c(CCNC(=S)Nc3ccccc3C)c2c1	?	89.1µM*	-2.3%	44.7µM*	?	50.1µM*
